The results in this text go back to PubChem BioAssay (Tox21).

Records with an inconclusive call do not appear. A call without a number means that no potency is given here. Calls of active or inactive are those of the source. Calls come from the whole dose curve.
Potency is the fitted concentration of half-maximal effect.

This assay can be described thus: qHTS assay to identify small molecule agonists of the progesterone receptor (PR) signaling pathway - cell viability counter screen (AID 1346799). Note: nearly all actives have a fitted effect of over 45% in size. Conditions: PR-UAS-bla HEK293T viability, CellTiter-Glo luminescence, 16 h; series mostly up to 92.4 µM. The source says: National Center for Advancing Translational Sciences [NCATS]
NIH Chemical Genomics Center [NCGC]
U.S. Environmental Protection Agency [EPA]
National Institutes of Environmental Health Sciences [NIEHS]
National Toxicology Program [NTP]
U.S. Food and Drug Administration [FDA]
Progesterone receptor (PR), a nuclear hormone receptor, plays an important role in development, metabolic homeostasis and reproduction. It is activated by the steroid hormone progesterone. Endocrine disrupting chemicals (EDCs) and their interactions with steroid hormone receptors like PR causes disruption of normal endocrine function. To identify the compounds that stimulate PR signaling, a PR-UAS-bla GripTite cell line i.e. PR-UAS-bla HEK293T (Invitrogen, Carlsbad, CA, USA) containing a beta-lactamase reporter gene under the control of an UAS response element was used to screen Tox21 10K compound library. The cytotoxicity of the Tox21 compound library against the PR-bla cell line was tested in parallel by measuring the cell viability using CellTiter-Glo assay in the same wells.
Tox21 Assay Protocol Summary:
PR-UAS-bla HEK293T cells were dispensed at 3,000 cells/5 uL of assay medium containing 2% charcoal stripped FBS per well into black wall/clear-bottom 1536-well plates using a Multidrop Combi (ThermoFisher Scientific, Waltham, MA) dispenser. After the assay plates were incubated at a 37C and 5% CO2 for 6 hr, 23 nL of compounds dissolved in DMSO, positive controls or DMSO only was transferred to the assay plate by a Pintool station (Kalypsys, San Diego, CA). The plates were incubated at 37C and 5% CO2 for 16 hr. Then 1 uL of LiveBLAzer B/G FRET substrate was added using a Flying Reagent Dispenser (FRD, Aurora Discovery, San Diego, CA), the plates were incubated at room temperature for 2 hours, and fluorescence intensity was measured by an Envision plate reader (PerkinElmer, Shelton, CT). For cell viability readout that measures cytotoxicity, 4 uL/well of CellTiter-Glo reagent was added into the assay plates using a FRD. After 30 min incubation at room temperature, the luminescence intensity in the plates was measured using a ViewLux (PerkinElmer) plate reader.
As to `Cc1cc(N)n(-c2ccccc2)n1`, the Potency result was “inactive”. Take `Nc1ccc(F)cc1F`: the Potency result is “inactive”. Still for that read-out and setting: the result for `CCOC(=O)CC(O)(CC(=O)OCC)C(=O)OCC` reads “inactive”; that for `O=C1C=CCCC1`, “inactive”.

`O=[N+]([O-])c1ccccc1CCO`: the Potency entry was “inactive”. On the same count and under the same terms, the result for `Cc1ccc(NC=O)c(C)c1` reads “inactive”. Same read-out and setting: the result for `CCC1=C(C)CN(C(=O)NCCc2ccc(S(=O)(=O)NC(=O)NC3CCC(C)CC3)cc2)C1=O` (stereo not given) reads “inactive”; that for `COc1cccc([C@H](O)C2CCN(CCc3ccc(F)cc3)CC2)c1OC`, “inactive”; that for `C/C(=C(\CCO)SS/C(CCO)=C(\C)N(C=O)Cc1cnc(C)nc1N)N(C=O)Cc1cnc(C)nc1N`, “inactive”. On to `CC1=C(C)C(=O)C(C(CCCCCC(=O)O)c2ccccc2)=C(C)C1=O` (stereo not given), for which the Potency entry is “inactive”.

On to `Cc1cccc(C)c1NC(=O)CN1CCCC1`, for which the Potency result was “inactive”.

Turning to `FC1(F)C(F)(F)C(F)(F)C2(F)C(F)(C1(F)F)C(F)(F)C(F)(F)C1(F)C(F)(F)C(F)(F)C(F)(F)C(F)(F)C12F` (stereo not given), the Potency result was “inactive”.

Regarding `CCCCCCCCCC(C)C=O` (stereo not given), the Potency is 43.3 µM (active). The same measure, in the same setting: next, `CC/C=C/CCO`: 19.7 µM (active); `Cc1cc(SC2=C(O)C[C@@](CCc3ccc(N)cc3)(C(C)C)OC2=O)c(C(C)(C)C)cc1CO`: “inactive”; `CCOC(OCC)OCC`: “inactive”. Still for that read-out and setting: the result for `Cc1cc(C)c(C)c(O)c1` reads “inactive”; that for `CCc1c(C)[nH]c2c1C(=O)C(CN1CCOCC1)CC2` (stereo not given), “inactive”; that for `OCCc1ccncc1`, “inactive”. On to `c1ccc(-c2ccc(-c3ccccc3)cc2)cc1`, for which the activity change, negative = cytotoxicity was 0% [at 19 µM] (inactive). With `CC1(C)[C@@H]2CC[C@]3(C2)[C@@H]1C(=O)CCC3(C)C`, the Potency was 27.3 µM (active). Still for that read-out and setting: next, `CCCCCCCCCCCCSC#N`: “inactive”; `CCC(CC)C(=O)O`: “inactive”; `Cc1ccc(Cl)c(OCC(O)CNC(C)(C)C)c1` (stereo not given): “inactive”.

Take `CCCCOC(=O)CC#N`: the Potency entry was “inactive”. On the same count and under the same terms, next, `CC1(C)CC(O)CC(C)(C)N1[O]`: “inactive”; `CCc1cnc(C(=O)O)c(C(=O)O)c1`: “inactive”. Same read-out and setting: next, `CCCCOc1ccc(N)cc1`: “inactive”. Consider `O=C(O)c1ccc(O)c(O)c1`, for which the Potency result was “inactive”. For `Clc1cccc(C(c2ccc3nc[nH]c3c2)n2ccnc2)c1` (stereo not given), the Potency entry was “inactive”. Same read-out and setting: next, `CCCCC(CC)COCCC#N` (stereo not given): “inactive”. Same read-out and setting: the result for `C=C[Si](OCC)(OCC)OCC` reads “inactive”; that for `CCn1nc(Cc2ccccc2)cc1C1CCN(C[C@H]2C[C@H](N(C)[C@@H](C(=O)O)C(C)C)C[C@@H]2c2cccc(F)c2)CC1`, “inactive”. Still for that read-out and setting: next, `O=C1c2ccccc2C(=O)C1c1ccc2ccccc2n1`: “inactive”; `CCC(C(=O)O)c1ccc(N2Cc3ccccc3C2=O)cc1` (stereo not given): “inactive”. Consider `CC(=O)OCC(=O)[C@@]1(O)CC[C@H]2[C@@H]3CCC4=CC(=O)C=C[C@]4(C)[C@@]3(F)[C@@H](O)C[C@@]21C`, for which the Potency result is “inactive”. The same measure, in the same setting: the result for `CC1(C)CC(=O)CC(C)(C)N1` reads “inactive”.

`CCCCCCCCCCCCN1CCOCC1`: the Potency entry was “inactive”. Still for that read-out and setting: next, `CC(C)(O)C(=O)O`: “inactive”; `O=S(=O)(O)c1cc(Cl)c(Cl)cc1Cl`: 30.6 µM (active).
